Screening results (PubChem)
SARS PLpro yeast-1: qHTS of Yeast-based Assay for SARS-CoV PLP; S. cerevisiae expressing SARS-CoV PLpro, growth rescue; Potency, µM (doses to about 32.9 µM), for inactives: top-dose activity, positive = growth rescue, most hits filed as activators; 330,000 tested, 0.19% active; calls by dose curve; also: potency is read from the fitted curve at half-maximal effect; 0% is about no effect; nearly all actives have a fitted effect of over 55% in size
Vaccinia mCherry: qHTS for Stage-Specific Inhibitors of Vaccinia Orthopoxvirus: mCherry Reporter Primary qHTS | Vaccinia virus mCherry reporter infection, fluorescence | Potency, µM (highest dose often 36.5 µM), without a hit: at the highest dose activity change, negative = inhibition, usual class: inhibitors | 310,000 tested, 0.63% active | AID 720579, 2013; calls by dose curve; tested in A549 cells; also: potency is read from the fitted curve at half-maximal effect; % is scaled to controls: 0 for no effect and ±100 for the full control effect; nearly all actives have a fitted effect of over 35% in size
VACV Venus inh: qHTS for Stage-Specific Inhibitors of Vaccinia Orthopoxvirus: Venus Reporter Primary qHTS | Vaccinia virus Venus reporter expression, fluorescence | 330,000 tested, 0.46% active | Potency, µM (top dose mostly 36.5 µM), inactives show at the top dose activity change, negative = inhibition, hits mostly inhibitors; calls by dose curve; tested in A549 cells; also: potency is read from the fitted curve at half-maximal effect; % is scaled to controls: 0 for no effect and ±100 for the full control effect; nearly all actives have a fitted effect of over 30% in size
AmpC no deterg: qHTS Inhibitors of AmpC Beta-Lactamase (assay without detergent); P00811; AmpC nitrocefin hydrolysis, absorbance 480 nm, 0.0001% Triton; Potency, µM (top dose mostly 57.1 µM), for the others: at the top dose activity change, negative = inhibition, hits mostly inhibitors; 330,000 tested, 0.52% active;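 also: potency is read from the fitted curve at half-maximal effect; plate controls were no compound for no effect and no enzyme for full effect; nearly all actives have a fitted effect of over 20% in size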
Target sequence (P00811 whole entry, looked up): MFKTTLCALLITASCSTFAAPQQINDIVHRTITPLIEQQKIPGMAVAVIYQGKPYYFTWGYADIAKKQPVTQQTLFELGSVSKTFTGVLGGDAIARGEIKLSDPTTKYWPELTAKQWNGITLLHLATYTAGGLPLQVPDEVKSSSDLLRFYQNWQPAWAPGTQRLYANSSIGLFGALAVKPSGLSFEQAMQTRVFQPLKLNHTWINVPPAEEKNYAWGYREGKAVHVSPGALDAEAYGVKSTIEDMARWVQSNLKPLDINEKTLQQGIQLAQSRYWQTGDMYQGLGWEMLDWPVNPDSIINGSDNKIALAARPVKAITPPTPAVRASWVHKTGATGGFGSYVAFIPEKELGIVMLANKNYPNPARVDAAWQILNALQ
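AmpC (5.3 nM in the dispensed reagent) in 20 mM phosphate pH 7.0 with 0.01% (detergent screen) or 0.0001% Triton X-100 was preincubated with compounds for 15 min at room temperature. Nitrocefin was then added from an 800 uM solution, and hydrolysis was followed at 480 nm.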
AmpC inh detg: qHTS Inhibitors of AmpC Beta-Lactamase (assay with detergent); P00811; AmpC hydrolysis of nitrocefin, absorbance 480 nm, 0.01% Triton; Potency, µM (titrated, usually from 114 µM), for the others: top-dose activity change, negative = inhibition, usual class: inhibitors; 370,000 tested, 0.041% active; AID 485294, 2010;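 also: potency is read from the fitted curve at half-maximal effect; 0% = no-compound wells and -100% = no-enzyme wells; nearly all actives have a fitted effect of over 25% in size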
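20 mM phosphate pH 7.0 + 0.01% (detergent screen) or 0.0001% Triton X-100; 5.3 nM AmpC reagent; cpd preinc 15 min RT; nitrocefin (800 uM stock) to start; A480 q20 s × 4 min; Activity was normalised to no-enzyme and no-compound control wells.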
SARS PLpro yeast-2: qHTS of Yeast-based Assay for SARS-CoV PLP: Hit Validation; shares compounds with SARS PLpro yeast-1; yeast expressing SARS-CoV PLpro, growth phenotype rescue; calls only; 1,000 tested, 19% active; call rule not given here
* = called active by the depositor; i = inactive; ? = inconclusive; . = no result given; + = active, no number. An excerpt weighted towards active compounds, which were near 1.3% of everything screened. Unless noted, calls follow the shape of the dose curve; as a rule, active = well fitted curve in the direction sought with a large enough effect; inconclusive = small, poorly fitted or top-dose-only effect, or another doubt; inactive = no such curve, though single readings can be large; an effect the other way counts as inactive or inconclusive.

SMILES	SARS PLpro yeast-1	Vaccinia mCherry	VACV Venus inh	AmpC no deterg	AmpC inh detg	SARS PLpro yeast-2
CCN(CC)c1ccc2cc(-c3nc(-c4ccccc4)no3)c(=O)oc2c1	.	-12.6%	-3.9%	.	1.3%	.
COc1cccc(N2C(N)=NC(N)=NC2(C)C)c1	0.9%	.	?	-19.3%	-9.6%	.
CCN(CC(=O)Nc1cc(C)nn1-c1nc(C)cc(C)n1)Cc1ccccc1	?	-8.6%	-26.7%	104.0%	-16.8%	i
O=C(CNC(=O)c1ccco1)OC(C(=O)c1ccccc1)c1ccccc1 (configuration not stated)	?	.	-18.1%	-41.1%	-11.1%	i
Cc1ccc(/C=N/Nc2nc3ccccc3[nH]2)s1	2.82µM*	-11.1%	?	-35.0%	-4.8%	i
CO[C@H]1[C@H](NC(=O)c2ccco2)c2ccccc2C12CCN(Cc1cnn(-c3ccccc3)c1)CC2	.	-23.9%	-17.1%	.	.	.
CN(C)CC(C)(O)c1ccc2c(c1)CN(Cc1cnn(-c3ccccc3)c1)CCO2 (configuration not stated)	.	-13.3%	12.5%	.	.	.
COc1cc(NC(=S)NCc2ccc(S(N)(=O)=O)cc2)c(OC)cc1Cl	?	-18.5%	-4.8%	-24.7%	?	i
COc1ccccc1NC(=S)NNC(=O)c1cc(C)n(C)n1	?	-4.8%	1.8%	-3.2%	?	i
CCCn1c(SCc2nc(N)nc(N3CCCCC3)n2)nc2c1c(=O)n(C)c(=O)n2C	-9.6%	i	-0.7%	-39.7%	-4.3%	.
C#CCN(C[C@H]1[C@H](OC(=O)NCC2CCCCC2)[C@H](OC(=O)NCC2CCCCC2)C[C@@H](C(=O)OC)[C@H]1C(=O)OC)S(=O)(=O)c1ccc(C)cc1	.	-14.5%	?	.	.	.
O=C(NNC(=O)c1cc(Cl)ccc1O)c1cccc(S(=O)(=O)N2CCOCC2)c1	?	-15.0%	-2.7%	-22.3%	-17.6%	+
COc1ccc(-c2ccc3oc(-c4ccc(OC)cc4)c(C#CCO)c3c2)cc1	.	-26.0%	?	.	.	.
CC(=O)CC[N+](C)(C)C	.	-8.1%	-8.7%	.	.	.
O=C(On1c(-c2ccccc2)nc2ccccc2c1=O)c1ccco1	.	i	-11.4%	.	-3.6%	.
O=C(N/N=C/c1ccccc1OC(F)F)c1cc(-c2ccncc2)nc2ccccc12	12.6µM*	-19.5%	-26.1%	41.4%	-1.8%	+
Cc1noc(C)c1C(=O)Nc1nc(-c2ccc(F)cc2)cs1	?	i	-11.3%	-23.2%	-1.6%	i
O=C(COC(=O)/C=C/c1cccc(C(F)(F)F)c1)NCc1ccc(F)cc1	7.1%	-9.9%	-2.7%	-31.1%	0.8%	.
CCN1CCCC1CN(Cc1cc2c(C)cc(C)cc2[nH]c1=O)C(=O)NC1CCCCC1 (configuration not stated)	?	.	-23.0%	111.8%	?	i
CC(C)C[C@@H](CO)N(Cc1ccccc1)S(=O)(=O)N(Cc1ccccc1)[C@H](CO)CC(C)C	-15.6%	-26.9%	?	0.8%	-8.2%	.
CCN(Cc1ccccc1)S(=O)(=O)c1ccc(C(=O)N2CCN(c3nc4ccccc4s3)CC2)cc1	2.82µM*	-21.7%	-22.7%	-13.3%	-3.3%	i
CN(C)C(=O)NC1c2ccccc2-c2ccccc21	-2.3%	.	.	5.4%	-12.3%	.
COc1ccc(C(=O)N2CCN(Cc3cc(OC)c(O)c(OC)c3)CC2)cc1OC	20µM*	1.9%	-0.1%	20.4%	-1.8%	i
Oc1ccc2n[nH]nc2c1	?	-9.5%	4.3%	-40.5%	?	i
O=C(CNC1CC1)Nc1cc(C(F)(F)F)ccc1Cl	-0.9%	.	.	-4.5%	1.8%	.
SMILES	SARS PLpro yeast-1	Vaccinia mCherry	VACV Venus inh	AmpC no deterg	AmpC inh detg	SARS PLpro yeast-2
COC(=O)[C@@H]1CCCN1C(=O)c1c(OC)cc(=O)n2c1CCN(Cc1c(C)[nH]c3ccccc13)CC2	.	-12.9%	-17.0%	.	.	.
COc1cc2c(NC3CCN(C)CC3)nc(N3CCCN(C)CC3)nc2cc1OCCCN(C)C	.	-24.2%	?	.	.	.
CCC(O)CNC(=O)c1cnn(-c2nccc(-c3cc(C)sc3C)n2)c1C1CC1 (configuration not stated)	.	-24.7%	-11.7%	.	.	.
CN1CCOC(c2ccccc2)c2ccccc2C1 (configuration not stated)	5.01µM*	-7.9%	-14.4%	-16.9%	?	i
Cc1nn(S(=O)(=O)c2ccc(C(C)(C)C)cc2)c(C)c1S(=O)(=O)N1CCCCCC1	.	-5.7%	-5.2%	.	12.5%	.
COc1ccc(/C=N/NC(=O)c2ccc(CSc3nc(C)cc(C)n3)cc2)cc1O	2.8%	-4.4%	-26.4%	-0.8%	5.3%	.
COc1ccc(C(c2oc(CO)cc(=O)c2O)c2oc(CO)cc(=O)c2O)cc1	4.47µM*	-4.7%	-9.4%	24.5%	1.2%	+
COC(=O)c1cc2oc3ccccc3c2n1Cc1cc(C)ccc1C	.	-28.1%	-24.6%	.	2.7%	.
COc1ccccc1CNC(=O)c1cc(-c2ccccc2)n[nH]1	.	-17.6%	3.6%	.	12.7%	.
O=C(CCn1cncn1)NCC1Cc2cc(-c3ccsc3)cc(Cl)c2O1 (configuration not stated)	.	-3.4%	-12.9%	.	.	.
CCOC(=O)C1CCCN(C(=O)c2cnn(-c3nccc(-c4cc(C)sc4C)n3)c2C)C1 (configuration not stated)	.	-11.4%	0.1%	.	.	.
Cn1c(N)c(C(=O)COC(=O)CCCc2c[nH]c3ccccc23)c(=O)n(C)c1=O	14.5%	.	-3.2%	32.3%	?	.
COc1ccc(C(C)C)cc1-c1cc(C(=O)NCc2cccc(C(F)(F)F)c2)[nH]n1	.	-4.4%	-24.1%	.	.	.
CC(=O)Nc1ccc(NC(=O)Cc2sc(C)nc2-c2ccc(C)cc2)cc1	?	-11.1%	0.7%	-22.3%	-4.5%	i
CCCCn1c(=O)c(C=Nc2ccc(Cl)cc2)c(O)n(Cc2ccco2)c1=O	1.7%	i	-3.9%	-25.8%	-14.4%	.
COCCn1nnnc1CN1CCC(NC(=O)c2ccc(Br)cc2)CC1	-5.6%	-6.0%	-18.2%	-11.0%	-9.1%	.
COc1ccc(C2=NN(C(=O)COc3ncnc4ccccc34)C(c3ccco3)C2)cc1 (configuration not stated)	-1.1%	-12.4%	-16.8%	19.3%	-1.0%	.
Cc1ccc(N2CN(Cc3ccco3)CNC2=S)c(C)c1	?	-13.9%	-13.6%	-27.1%	-6.8%	?
O=C(NS(=O)(=O)N1CCOCC1)C1=C(N2CCCC2)COC1=O	3.55µM*	i	-1.6%	-15.5%	.	i
CCn1nc(C)c(/C=C/C(=O)Nc2ccc(C)cc2C)c1C	?	i	-20.1%	-39.6%	-5.9%	i
Cc1cccc(NC(=S)Nc2ccccn2)c1	0.4%	-22.5%	-11.0%	-35.7%	-1.5%	.
CCOC(=O)C1=C(C)N(C[C@@H]2CC[C@@H](Cc3ccc(-c4ccccc4)cc3)O2)C(=O)NC1c1ccc(C(F)(F)F)cc1 (some centres not stated)	14.2%	i	-28.8%	-26.1%	.	.
Cc1cc(-c2ccnc(-n3ncc(C(=O)NCc4cccnc4)c3C3CC3)n2)c(C)s1	.	-12.3%	6.3%	.	.	.
COc1cccc(/C=N/NC(=O)c2nc(-c3ccccc3)cc(-c3ccccc3)n2)c1O	11.2µM*	-21.2%	-17.4%	-30.6%	-13.6%	+
